Measurements reported in the supplement of paper PMC10681739.

Assays:
[1] = target: RUNX1 (UniProt Q01196); test: RUNX1 binding intensity (PBM fluorescence), RUNX1 alone (arbitrary fluorescence units); higher = stronger binding; conditions: RUNX1 concentration 2 nM; ETS1 concentration 0 nM
Procedure: (§1)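 Cooperative gcPBM on 36-bp genomic probes with neighbouring ETS1 and RUNX1 sites. Recombinant human RUNX1 (2 nM) was incubated alone or with ETS1 (25 nM) and detected with anti-RUNX1 antibody plus Alexa488 secondary. Values are medians over 4 replicate spots; the RUNX1+ETS1 data were normalised to the RUNX1-only data. The probes sit in constant array flanks that are not printed.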

[2] = target: RUNX1 (UniProt Q01196); test: RUNX1 binding intensity (PBM fluorescence) in presence of ETS1, normalised to RUNX1-only experiment (arbitrary fluorescence units); higher = stronger binding; conditions: RUNX1 concentration 2 nM; ETS1 concentration 25 nM
Procedure: as §1

[3] = target: T1, ETS1 (UniProt P14921); test: ETS1 binding intensity (PBM fluorescence) in presence of RUNX1, normalised to ETS1-only experiment (arbitrary fluorescence units); higher = stronger binding; conditions: ETS1 concentration 1 nM; RUNX1 concentration 25 nM
T1 sequence: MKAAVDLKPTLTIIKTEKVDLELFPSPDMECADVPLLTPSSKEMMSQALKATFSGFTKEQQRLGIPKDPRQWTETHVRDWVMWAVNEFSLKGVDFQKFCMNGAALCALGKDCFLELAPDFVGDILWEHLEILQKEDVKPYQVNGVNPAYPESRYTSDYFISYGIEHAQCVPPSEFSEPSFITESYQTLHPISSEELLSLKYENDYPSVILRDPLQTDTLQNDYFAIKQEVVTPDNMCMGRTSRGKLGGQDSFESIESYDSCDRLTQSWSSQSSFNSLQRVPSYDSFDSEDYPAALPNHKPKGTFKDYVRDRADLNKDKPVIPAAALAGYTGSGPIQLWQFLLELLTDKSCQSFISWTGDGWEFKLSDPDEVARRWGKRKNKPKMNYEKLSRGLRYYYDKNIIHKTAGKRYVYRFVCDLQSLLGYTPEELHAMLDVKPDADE
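Throughout, for RUNX1 binding intensity (PBM fluorescence) in presence of ETS1, normalised to RUNX1-only experiment: Full-length recombinant human ETS1 or RUNX1 bound to double-stranded 36-bp genomic probes on microarrays, detected by protein-specific primary antibody and Alexa488 secondary, spot fluorescence as median of four replicate spots.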
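Throughout, for RUNX1 binding intensity (PBM fluorescence), RUNX1 alone: Full-length recombinant human RUNX1 bound to double-stranded 36-bp genomic probes on a high-density microarray, scored as Alexa488 fluorescence per spot via anti-RUNX1 antibody, median of four replicate spots.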

Sequence of RUNX1 (Q01196 whole entry): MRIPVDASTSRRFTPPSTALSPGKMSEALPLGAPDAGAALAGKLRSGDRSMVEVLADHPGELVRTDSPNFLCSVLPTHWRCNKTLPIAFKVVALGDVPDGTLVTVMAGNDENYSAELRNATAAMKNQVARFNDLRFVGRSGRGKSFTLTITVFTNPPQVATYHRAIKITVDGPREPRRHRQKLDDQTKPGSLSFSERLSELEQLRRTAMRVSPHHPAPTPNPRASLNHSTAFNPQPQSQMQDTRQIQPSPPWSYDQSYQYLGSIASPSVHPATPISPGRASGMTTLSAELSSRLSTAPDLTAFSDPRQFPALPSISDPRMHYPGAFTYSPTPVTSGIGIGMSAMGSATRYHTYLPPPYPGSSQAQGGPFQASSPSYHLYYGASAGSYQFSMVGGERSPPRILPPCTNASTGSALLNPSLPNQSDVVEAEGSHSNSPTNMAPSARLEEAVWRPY

| Sequence | RUNX1 binding intensity [1] | RUNX1 binding intensity [2] | ETS1 binding intensity [3] |
| --- | --- | --- | --- |
| TTAGAGCTGACATCCTTGCGGTCCACAGCCTCCAAA | 961 | 1090 | – |
| TACGGGAACTTCCTTTTCTTGTGGTGTGGCCGGGTC | 873 | 2050 | 853 |
| TCCCACATCCTGTGCTCGTGCAGTGGTTAGGCTCAA | 793 | 2490 | 608 |
| GCCGCGCGGAAGCCTCCGCCCTGTGGTTTTGGAGCC | 1030 | 1530 | 993 |
| GAAAGCTGCACTATTTCCTGAGGTTAGAGGTTTAAA | 815 | 1040 | 502 |
| GGGCAGCAGCAGACCGGAAACCACAGCCGACTAAGA | 1160 | 3330 | 29500 |
| TGGCTGTGTCCCGGAAGTGGTCATAAGCTGGGTCCC | 730 | 2470 | 9830 |
| AGCTGTTTGGTCACAGGATGTGGTTATTAGAATAGG | 894 | 4040 | 27900 |
| TGAGCAAGTTCCTTCCTGTCTGTGGTCCAGGGTTTA | 747 | 1510 | 881 |
| GTACGACAGCGGGTTCCGGTGACCACGAAGGCGGCA | 938 | 1180 | 467 |
| CCTTCCTTCCGGGGTCGGCCCCGCCCGCAAGCGCCG | 1180 | 3960 | 467 |
| CTCTTCCGCTCAGTCATCCTCAGAGGTGGTAAGACT | 1080 | 2080 | 387 |
| GCAACAGGAAGGACCAAGTCCCCTCCCGCAATTTTA | 888 | 1020 | 955 |
| TCATTTCCTCTGGTGTTATTGTGTTGTGGTTTTAAG | 1580 | 3040 | 1560 |
| GGGTGAGTATTTCCTCCTGCGGTGGGTCGGCATGTA | 796 | 1570 | – |
| AGTTTTCCGTCGGGCTCCCAGTGACGCCGCAGAGGT | 764 | 1180 | – |
